Out of some 280,000 compounds screened, about 820 (0.29%) were called active. Inconclusive results (about 1%) are left out. The sample as a whole holds a higher share of actives than the screen did. Values without a mark were called inactive. Calls follow the shape of the dose curve; as a rule, active = well fitted curve in either direction with a large enough effect; inconclusive = small, poorly fitted or top-dose-only effect; inactive = flat fitted curve, though single readings scatter.
assay: Total Fluorescence Counterscreen for Inhibitors of the Interaction of Thyroid Hormone Receptor and Steroid Receptor Coregulator 2; details: TRb/SRC2 Texas Red total fluorescence interference; series mostly up to 106 µM; fluorescence change, negative = quenching: at the top concentration
Excerpt: NIH Molecular Libraries Probe Production Network [MLPCN]
NIH Chemical Genomics Center [NCGC]
Assay Provider: R. Kip Guy, St. Jude Children's Research Hospital
Thyroid receptor (TR) regulates many homeostatic processes including basal metabolism, cardiovascular function, body weight, and lipid trafficking. TR modulators are potential therapeutics for obesity and hyperlipidemias but current thyroid analogs have undesirable side effects, particularly cardiac stimulation. To identify inhibitors that specifically prevent the interaction of TR with the steroid receptor […] 2 (SRC2), a fluorescence polarization assay was screened. This assay detects interaction of the ligand-binding domain of human TRb with a Texas Red labeled SRC2 peptide, corresponding to a 20 amino acid region of the nuclear receptor interaction domain (Arnold et al., 2006). Total fluorescence (555 nm excitation and 632 nm emission) was measured to identify potential fluorescent and light absorbing compounds. Such compounds may be artifacts that interfere with the fluorescence polarization assay.
Arnold, L. A.; Estebanez-Perpina, E.; Togashi, M.; Shelat, A.; Ocasio, C. A.; McReynolds, A. C.; Nguyen, P.; Baxter, J. D.; Fletterick, R. J.; Webb, P.; Guy, R. K. A high-throughput screening method to identify small molecule inhibitors of thyroid hormone receptor coactivator binding. Sci STKE 2006, p 13.
NCGC Assay Protocol Summary:
For screening, 5 uL/well 0.6 uM TRb and 20 nM SRC2 Texas Red in protein buffer (20mM Tris hydrochloride, 100mM NaCl, 10% glycerol, 1mM EDTA, 0.01% NP-40, 1mM DTT, 1uM T3 and 5% DMSO) was dispensed into black solid 1536-well plates (Grenier) using a solenoid-based dispenser. Following transfer of 23 nL compound or DMSO vehicle by a pin tool, the plates were centrifuged 15 s at 1000 RPM and incubated 5 hr at ambient temperature. The plates were read by an Envision (Perkin Elmer) to detect fluorescence polarization of SRC2 Texas Red (555 nm excitation and 632 nm emission). Data were normalized to unbound (all components except TRb) and bound SRC2 Texas Red controls. Total fluorescence (TF) was calculated as follows: TF = S + 2P where S and P are fluorescence readings in the parallel and perpendicular channels, respectively.
Keywords: NIH Roadmap, MLPCN, MLI, MLSMR, qHTS, NCGC, qHTS, thyroid hormone receptor, steroid receptor coactivator, fluorescence polarization
% is scaled to controls: 0 for no effect and ±100 for the full control effect; potency is read from the fitted curve at half-maximal effect; tags tell the direction and shape of the fitted curve or compound fluorescence and quenching.

| SMILES | Potency | fluorescence change, negative = quenching |
| --- | --- | --- |
| COc1cc(OC)c(-n2cc(-c3ccc(Cl)cc3)[nH]c2=O)cc1Cl | 126 µM [quencher] (active) |  |
| Cn1nnnc1SCCCNCc1ccc(Cl)cc1 |  | 8.98% |
| CCOc1ccc2nc(N3CCC(C(=O)Nc4cc(C)ccc4C)CC3)sc2c1 |  | 4.05% |
| CCOCCCNC(=O)c1c(NC(=O)Cc2coc3ccc(C)cc23)sc2c1CCC2 | 35.5 µM [quencher] (active) |  |
| CCOCCCNC(=O)c1c(NC(=O)Cc2coc3c(C)c(C)ccc23)sc2c1CCC2 |  | -22.2% |
| Cc1ccc(S(=O)(=O)n2nc(-c3ccc(Cl)cc3)nc2NCc2ccccc2)cc1 | 1000 µM [quencher] (active) |  |
| CCCn1c2ccccc2c2cnn(CC(=O)N(C)c3ccccc3CC)c(=O)c21 |  | -7.64% |
| CC(C)Sc1oc(-c2cccs2)nc1S(=O)(=O)c1ccc(Cl)cc1 |  | -1.53% |
| COc1ccccc1CNC(=O)c1ccccc1NC(=O)c1nsc2ccccc12 |  | -0.019% |
| Cc1cccc(Cc2c(C)nc3nc(SCc4ccccc4Cl)nn3c2C)c1 |  | -1.22% |
| COc1ccc(-c2nn(CC(=O)Nc3ccccc3F)c3c2cnc2ccc(F)cc23)cc1 |  | 0.162% |
| CC(C)(C)OC(=O)N1CCC(c2c(C(=O)Nc3ccc4c(c3)OCO4)cnn2-c2ccccc2)CC1 |  | -6.82% |
| CCCC/C=C/CCCCO |  | -3.09% [at 201 µM] |
| Cc1cccc(C(C)C)c1NC(=O)C(NS(=O)(=O)c1cccc2nsnc12)c1ccccc1 (stereo not drawn) |  | -0.208% |
| CCCSc1ncc(Cl)c(C(=O)Nc2sc3c(c2C(=O)NCCOC)CCCC3)n1 | 0.1 µM [quencher] (active) |  |
| CCOc1ccc(CCNC(=O)C(CC)n2nc(C)n3c(cc4sccc43)c2=O)cc1OCC (stereo not drawn) |  | 0.796% |
| CCOC(=O)c1ccc(NC(=O)CCn2c(=O)oc3ccccc32)cc1 | 501 µM [quencher] (active) |  |
| Cc1cc2oc(=O)cc(CN3CCN(S(=O)(=O)c4cccs4)CC3)c2cc1C(C)C | 7.08 µM [quencher] (active) |  |
| COc1ccc(C)cc1N(CC(=O)N1CCC(C)CC1)S(=O)(=O)c1ccc(C)cc1 |  | 6.06% |
| Cc1csc2nc(COC(=O)c3ccc(NC(=O)COc4ccccc4F)cc3)cc(=O)n12 |  | -0.21% |
| Cc1ccccc1OCCSc1nc2ccc(NC(=O)c3ccco3)cc2s1 |  | 7.51% |
| O=S(=O)(c1cccs1)N1CCN(Cc2ccccc2)CC1 |  | -0.111% |
| Cc1cccc(-n2ccnc2SCC(=O)Nc2cccc3ccccc23)c1C |  | -1.04% |
| CCN(CC)c1nn2c(=O)c(C(=O)NCCc3ccccc3)cnc2s1 |  | -5.51% |

| SMILES | Potency | fluorescence change, negative = quenching |
| --- | --- | --- |
| C=Cc1ccc(Cn2c(C(=O)O)c(CNC3CCCC3)c3ccc(C)cc32)cc1 |  | -1.04% |
| COc1c(O)c2c(=O)cc(OC)c3c4c(OC)cc(=O)c5c(O)c(OC)c6c(c(c1C[C@@](C)(O)[C@H]6C(C)=O)c23)c54 | 44.7 µM [fluorescent] (active) |  |
| Cn1c(=O)c2c(ncn2CC(=O)Nc2cccc(C(F)(F)F)c2)n(C)c1=O |  | -1.15% |
| COc1cccc(CC2(CO)CCCN(CC3=Cc4cc(OC)ccc4OC3)C2)c1 (stereo not drawn) |  | -6.57% |
| Cc1c(NC(=O)C(C)(C)C)cccc1-c1nc2ccccc2s1 |  | 7.43% |
| COc1cc(OC)cc(C(=O)Nc2ccc3nc(Nc4cccc(C(F)(F)F)c4)cc(C)c3c2)c1 |  | -12.6% |
| COc1ccc(-c2c(C)nn3c(N4CCC(C(=O)N5CCCCC5)CC4)cc(C)nc23)cc1OC |  | -3.06% |
| CCOC(=O)c1c(NC(=O)Cc2coc3ccc(CC)cc23)sc2c1CCC2 |  | 7.09% |
| CCOC(=O)c1ccc2c(c1)N(Cc1cccc(OC)c1)C(=O)c1ccccc1S2(=O)=O |  | -1.32% |
| COC(=O)c1ccc(CSc2nncn2C)cc1 |  | 0.728% |
| O=C(NCC(c1ccc(Cl)cc1)N1CCOCC1)c1ccccc1F (stereo not drawn) |  | 10.2% |
| COc1ccc2c(c1)C=CC1(O2)N(CCO)c2ccccc2C1(C)C (stereo not drawn) | 50.1 µM [fluorescent] (active) |  |
| COc1cc(C(=O)NCC(c2ccc(Cl)cc2)N2CCOCC2)cc(OC)c1OC (stereo not drawn) |  | 0.91% |
| Cc1ccc(C)c(Oc2c(C(F)(F)F)oc3c(CN4CCN(C)CC4)c(O)ccc3c2=O)c1 |  | 0.669% |
| Cc1ccccc1-c1nc2scc(CCNC(=O)C(=O)Nc3ccc(F)cc3F)n2n1 |  | -1.09% |
| O=S(=O)(c1ccc(C2CCCCC2)cc1)N1CCN(c2ccc(Cl)c(Cl)c2)CC1 |  | 1.08% |
| O=C(NCCc1ccccc1)c1cnc2sc(N3CCCC3)nn2c1=O |  | 3.65% |
| Cc1nn(-c2ccc(F)cc2)c(-n2cccc2)c1C(=O)N1CCN(c2ccccc2)CC1 |  | -1.65% |
| COc1ccc(N2CCN(c3nc(-c4ccccc4F)nc4ccccc34)CC2)cc1 |  | 0.258% |
| CCOc1cccc(C(=O)Nc2nnc(S(=O)(=O)N(C)c3ccc(C)cc3)s2)c1 |  | -11.7% |
| Cn1c(=O)n(C)c2cc(C(=O)Nc3ccc4c(c3)OCO4)ccc21 |  | -0.997% |
| CC(C)(C)OC(=O)N1CCC(c2c(C(=O)NCc3ccccn3)cnn2-c2ccc(F)cc2)CC1 |  | -1.16% |
| C[Si](C)(C)N[Si](C)(C)C |  | -1.52% [at 201 µM] |
| COc1cc2ccccc2cc1C(=O)Nc1cccc(-c2nc3ccccc3o2)c1 |  | 0.567% |

Source: PubChem BioAssay AID1479 (National Center for Advancing Translational Sciences (NCATS), 2009)
